2 compounds from ChEMBL document CHEMBL1961873, “Compounds: GSK PKIS; Assays: Nanosyn kinase panel” (2012) can be followed below.

Assay [1] has as its target Protein kinase C gamma type (Homo sapiens) (UniProt P05129). As to conditions: at 1 µM.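 Also: each value is an averaged percent inhibition of the enzyme.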
For assay [2], the target named is T1, Protein kinase C iota type (Homo sapiens) (UniProt P41743).
T1 sequence (whole entry): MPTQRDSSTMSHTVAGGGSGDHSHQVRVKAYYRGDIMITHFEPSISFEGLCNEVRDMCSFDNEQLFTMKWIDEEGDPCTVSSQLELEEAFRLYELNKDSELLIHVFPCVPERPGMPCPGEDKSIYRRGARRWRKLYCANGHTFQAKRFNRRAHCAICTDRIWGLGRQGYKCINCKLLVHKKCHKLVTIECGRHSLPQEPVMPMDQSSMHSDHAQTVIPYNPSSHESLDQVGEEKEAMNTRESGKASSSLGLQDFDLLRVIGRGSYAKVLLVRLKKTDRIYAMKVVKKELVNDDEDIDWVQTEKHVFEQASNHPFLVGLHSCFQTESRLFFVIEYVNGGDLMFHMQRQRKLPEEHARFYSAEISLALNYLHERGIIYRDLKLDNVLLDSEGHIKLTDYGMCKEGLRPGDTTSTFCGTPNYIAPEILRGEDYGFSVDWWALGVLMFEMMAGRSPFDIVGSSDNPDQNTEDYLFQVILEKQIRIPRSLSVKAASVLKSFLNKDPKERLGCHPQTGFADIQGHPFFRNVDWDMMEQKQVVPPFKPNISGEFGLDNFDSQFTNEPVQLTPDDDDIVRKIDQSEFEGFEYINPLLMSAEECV
As to conditions: at 0.1 µM.

Assay [3] deals with T1, Protein kinase C iota type (Homo sapiens). As to conditions: at 1 µM.
Assay [4] addresses Protein kinase C theta type (Homo sapiens) (UniProt Q04759). As to conditions: at 0.1 µM.
The target is the same in assay [5]. As to conditions: at 1 µM.
Assay [6] concerns the target Protein kinase C beta type (Homo sapiens) (UniProt P05771). The note with it: at 0.1 µM.
The target is the same in assay [7]. As to conditions: at 1 µM.
Assay [8] addresses T2, Serine/threonine-protein kinase D1 (Homo sapiens) (UniProt Q15139).
T2 sequence (whole entry): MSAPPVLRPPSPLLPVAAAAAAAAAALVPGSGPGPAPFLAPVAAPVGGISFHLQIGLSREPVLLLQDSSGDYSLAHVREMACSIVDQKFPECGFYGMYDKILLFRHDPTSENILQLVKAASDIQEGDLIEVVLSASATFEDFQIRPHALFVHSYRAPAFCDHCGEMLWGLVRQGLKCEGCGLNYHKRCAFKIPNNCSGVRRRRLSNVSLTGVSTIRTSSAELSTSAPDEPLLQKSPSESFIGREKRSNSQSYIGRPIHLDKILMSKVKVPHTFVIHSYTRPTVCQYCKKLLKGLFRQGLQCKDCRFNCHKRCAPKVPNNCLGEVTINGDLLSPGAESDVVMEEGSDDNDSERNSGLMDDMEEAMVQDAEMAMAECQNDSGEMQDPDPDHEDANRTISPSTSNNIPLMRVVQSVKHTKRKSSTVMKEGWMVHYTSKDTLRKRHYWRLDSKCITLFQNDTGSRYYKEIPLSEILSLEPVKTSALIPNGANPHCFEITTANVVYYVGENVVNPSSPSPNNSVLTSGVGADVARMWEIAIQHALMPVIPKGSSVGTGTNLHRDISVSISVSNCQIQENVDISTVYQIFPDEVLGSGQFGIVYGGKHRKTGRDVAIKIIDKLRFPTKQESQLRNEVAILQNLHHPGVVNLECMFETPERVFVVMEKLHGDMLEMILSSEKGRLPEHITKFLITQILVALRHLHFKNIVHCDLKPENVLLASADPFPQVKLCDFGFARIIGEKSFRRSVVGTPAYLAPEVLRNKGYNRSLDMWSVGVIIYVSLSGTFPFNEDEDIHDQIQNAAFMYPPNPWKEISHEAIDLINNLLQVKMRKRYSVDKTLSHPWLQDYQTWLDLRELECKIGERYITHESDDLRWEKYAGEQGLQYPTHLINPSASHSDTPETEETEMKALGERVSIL
The note with it: at 0.1 µM.

In assay [9] the target is T2, Serine/threonine-protein kinase D1 (Homo sapiens). The note with it: at 1 µM.
The target of assay [10] is T3, Serine/threonine-protein kinase D2 (Homo sapiens) (UniProt Q9BZL6).
T3 sequence (whole entry): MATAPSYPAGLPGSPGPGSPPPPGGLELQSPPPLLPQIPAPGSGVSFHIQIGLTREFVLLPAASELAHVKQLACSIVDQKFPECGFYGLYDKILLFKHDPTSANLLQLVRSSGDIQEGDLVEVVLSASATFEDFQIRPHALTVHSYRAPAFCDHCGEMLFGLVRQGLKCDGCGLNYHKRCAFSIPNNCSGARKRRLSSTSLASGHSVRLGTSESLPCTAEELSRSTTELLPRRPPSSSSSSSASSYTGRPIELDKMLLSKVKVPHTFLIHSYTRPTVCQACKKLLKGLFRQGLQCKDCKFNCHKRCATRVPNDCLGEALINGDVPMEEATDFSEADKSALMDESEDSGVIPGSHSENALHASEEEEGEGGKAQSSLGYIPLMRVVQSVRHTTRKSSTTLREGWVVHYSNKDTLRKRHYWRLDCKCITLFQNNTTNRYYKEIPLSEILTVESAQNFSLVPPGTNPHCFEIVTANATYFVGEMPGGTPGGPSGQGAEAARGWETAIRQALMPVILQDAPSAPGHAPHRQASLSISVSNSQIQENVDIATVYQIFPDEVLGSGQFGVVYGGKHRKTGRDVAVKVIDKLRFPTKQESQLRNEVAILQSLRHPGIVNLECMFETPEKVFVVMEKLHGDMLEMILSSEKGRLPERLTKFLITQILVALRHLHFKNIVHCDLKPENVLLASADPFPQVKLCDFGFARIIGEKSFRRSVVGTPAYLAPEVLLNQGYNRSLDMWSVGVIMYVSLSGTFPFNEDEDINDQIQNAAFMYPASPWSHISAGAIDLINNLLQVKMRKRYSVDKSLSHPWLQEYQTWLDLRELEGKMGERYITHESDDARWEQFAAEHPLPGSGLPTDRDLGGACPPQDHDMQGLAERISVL
The note with it: at 0.1 µM.

The target in assay [11] is T3, Serine/threonine-protein kinase D2 (Homo sapiens). As to conditions: at 1 µM.
The target of assay [12] is T4, Serine/threonine-protein kinase D3 (Homo sapiens) (UniProt O94806).
T4 sequence (whole entry): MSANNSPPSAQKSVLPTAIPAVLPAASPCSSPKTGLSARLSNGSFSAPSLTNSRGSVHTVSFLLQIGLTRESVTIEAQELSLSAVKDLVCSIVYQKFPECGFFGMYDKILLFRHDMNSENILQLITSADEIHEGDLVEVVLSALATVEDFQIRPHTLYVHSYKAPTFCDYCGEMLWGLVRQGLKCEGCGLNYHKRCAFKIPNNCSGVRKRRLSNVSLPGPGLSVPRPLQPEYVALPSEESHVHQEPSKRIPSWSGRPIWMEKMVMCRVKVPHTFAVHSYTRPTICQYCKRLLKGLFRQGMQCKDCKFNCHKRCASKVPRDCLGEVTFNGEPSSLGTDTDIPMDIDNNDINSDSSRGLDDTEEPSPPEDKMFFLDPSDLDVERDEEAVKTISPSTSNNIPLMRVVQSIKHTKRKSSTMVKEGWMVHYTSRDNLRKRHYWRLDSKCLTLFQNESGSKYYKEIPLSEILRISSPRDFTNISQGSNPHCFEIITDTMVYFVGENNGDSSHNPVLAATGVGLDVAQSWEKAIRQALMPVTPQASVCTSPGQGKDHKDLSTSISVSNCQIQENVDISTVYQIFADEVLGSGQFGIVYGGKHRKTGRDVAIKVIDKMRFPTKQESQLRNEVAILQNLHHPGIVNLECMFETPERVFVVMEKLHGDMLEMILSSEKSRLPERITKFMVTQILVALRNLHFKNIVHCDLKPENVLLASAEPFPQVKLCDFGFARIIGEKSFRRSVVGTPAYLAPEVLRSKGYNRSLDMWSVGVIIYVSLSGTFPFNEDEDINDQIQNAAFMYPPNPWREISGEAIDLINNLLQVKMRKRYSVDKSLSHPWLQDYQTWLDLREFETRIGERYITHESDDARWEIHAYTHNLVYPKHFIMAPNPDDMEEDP
The note with it: at 0.1 µM.

Assay [13] deals with T4, Serine/threonine-protein kinase D3 (Homo sapiens). The note with it: at 1 µM.
Assay [14] has as its target T5, cGMP-dependent protein kinase 1 (Homo sapiens) (UniProt Q13976).
T5 sequence (whole entry): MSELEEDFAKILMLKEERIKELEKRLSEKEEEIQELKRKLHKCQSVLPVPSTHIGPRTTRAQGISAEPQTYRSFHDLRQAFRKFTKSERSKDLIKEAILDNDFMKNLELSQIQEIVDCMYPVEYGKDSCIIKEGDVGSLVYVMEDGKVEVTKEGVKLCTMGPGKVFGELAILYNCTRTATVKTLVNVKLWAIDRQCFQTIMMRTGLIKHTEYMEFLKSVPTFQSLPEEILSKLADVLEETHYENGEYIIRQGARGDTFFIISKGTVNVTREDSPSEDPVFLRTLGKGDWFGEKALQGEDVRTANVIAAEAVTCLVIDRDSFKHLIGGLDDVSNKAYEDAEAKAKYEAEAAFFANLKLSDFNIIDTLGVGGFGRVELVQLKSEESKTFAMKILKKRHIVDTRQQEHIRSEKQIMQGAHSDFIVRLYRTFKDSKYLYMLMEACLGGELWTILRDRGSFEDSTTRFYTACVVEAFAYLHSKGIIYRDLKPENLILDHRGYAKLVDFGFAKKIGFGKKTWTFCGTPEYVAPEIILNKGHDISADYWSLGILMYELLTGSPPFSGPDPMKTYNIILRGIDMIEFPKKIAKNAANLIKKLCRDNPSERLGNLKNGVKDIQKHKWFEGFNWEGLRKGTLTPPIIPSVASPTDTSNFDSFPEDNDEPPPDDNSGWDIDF
As to conditions: at 0.1 µM.

Assay [15] deals with T5, cGMP-dependent protein kinase 1 (Homo sapiens). The note with it: at 1 µM.
Assay [16] deals with T6, cGMP-dependent protein kinase 2 (Homo sapiens) (UniProt Q13237).
T6 sequence (whole entry): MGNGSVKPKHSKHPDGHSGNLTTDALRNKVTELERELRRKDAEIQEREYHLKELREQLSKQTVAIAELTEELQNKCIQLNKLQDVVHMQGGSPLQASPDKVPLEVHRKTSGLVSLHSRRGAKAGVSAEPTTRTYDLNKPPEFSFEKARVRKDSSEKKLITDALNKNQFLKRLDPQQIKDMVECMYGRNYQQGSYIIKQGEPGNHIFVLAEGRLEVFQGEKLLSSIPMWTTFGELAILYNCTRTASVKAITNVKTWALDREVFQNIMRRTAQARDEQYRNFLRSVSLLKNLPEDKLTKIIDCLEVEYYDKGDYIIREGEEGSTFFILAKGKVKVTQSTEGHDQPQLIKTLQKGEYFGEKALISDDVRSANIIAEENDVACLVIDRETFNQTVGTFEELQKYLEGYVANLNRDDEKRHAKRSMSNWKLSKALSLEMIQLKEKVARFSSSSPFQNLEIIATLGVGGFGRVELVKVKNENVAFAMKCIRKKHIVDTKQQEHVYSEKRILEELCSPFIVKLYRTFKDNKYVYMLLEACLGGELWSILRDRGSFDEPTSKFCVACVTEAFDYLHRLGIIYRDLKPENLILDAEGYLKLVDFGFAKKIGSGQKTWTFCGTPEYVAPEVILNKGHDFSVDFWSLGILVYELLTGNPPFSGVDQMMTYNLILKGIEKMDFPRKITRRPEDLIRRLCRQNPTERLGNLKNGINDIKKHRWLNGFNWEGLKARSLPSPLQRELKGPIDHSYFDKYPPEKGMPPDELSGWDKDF
The note with it: at 0.1 µM.

Assay [17] has as its target T6, cGMP-dependent protein kinase 2 (Homo sapiens). The note with it: at 1 µM.
Assay [18] deals with T7, cAMP-dependent protein kinase catalytic subunit PRKX (Homo sapiens) (UniProt P51817).
T7 sequence (whole entry): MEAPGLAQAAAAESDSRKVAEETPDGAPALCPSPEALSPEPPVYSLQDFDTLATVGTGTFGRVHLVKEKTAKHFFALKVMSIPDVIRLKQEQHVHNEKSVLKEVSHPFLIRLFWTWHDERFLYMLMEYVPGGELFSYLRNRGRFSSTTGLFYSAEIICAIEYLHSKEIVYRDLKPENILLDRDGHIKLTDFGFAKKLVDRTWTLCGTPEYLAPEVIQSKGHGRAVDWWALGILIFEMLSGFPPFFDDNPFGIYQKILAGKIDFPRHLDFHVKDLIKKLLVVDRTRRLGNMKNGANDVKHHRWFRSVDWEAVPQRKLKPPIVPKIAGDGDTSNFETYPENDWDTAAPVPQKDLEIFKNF
As to conditions: at 0.1 µM.

For assay [19], the target named is T7, cAMP-dependent protein kinase catalytic subunit PRKX (Homo sapiens). As to conditions: at 1 µM.
Assay [20] deals with Rho-associated protein kinase 1 (Homo sapiens) (UniProt Q13464). The note with it: at 0.1 µM.
Chain of Rho-associated protein kinase 1 (Homo sapiens) (Q13464 2-1354 limits assumed): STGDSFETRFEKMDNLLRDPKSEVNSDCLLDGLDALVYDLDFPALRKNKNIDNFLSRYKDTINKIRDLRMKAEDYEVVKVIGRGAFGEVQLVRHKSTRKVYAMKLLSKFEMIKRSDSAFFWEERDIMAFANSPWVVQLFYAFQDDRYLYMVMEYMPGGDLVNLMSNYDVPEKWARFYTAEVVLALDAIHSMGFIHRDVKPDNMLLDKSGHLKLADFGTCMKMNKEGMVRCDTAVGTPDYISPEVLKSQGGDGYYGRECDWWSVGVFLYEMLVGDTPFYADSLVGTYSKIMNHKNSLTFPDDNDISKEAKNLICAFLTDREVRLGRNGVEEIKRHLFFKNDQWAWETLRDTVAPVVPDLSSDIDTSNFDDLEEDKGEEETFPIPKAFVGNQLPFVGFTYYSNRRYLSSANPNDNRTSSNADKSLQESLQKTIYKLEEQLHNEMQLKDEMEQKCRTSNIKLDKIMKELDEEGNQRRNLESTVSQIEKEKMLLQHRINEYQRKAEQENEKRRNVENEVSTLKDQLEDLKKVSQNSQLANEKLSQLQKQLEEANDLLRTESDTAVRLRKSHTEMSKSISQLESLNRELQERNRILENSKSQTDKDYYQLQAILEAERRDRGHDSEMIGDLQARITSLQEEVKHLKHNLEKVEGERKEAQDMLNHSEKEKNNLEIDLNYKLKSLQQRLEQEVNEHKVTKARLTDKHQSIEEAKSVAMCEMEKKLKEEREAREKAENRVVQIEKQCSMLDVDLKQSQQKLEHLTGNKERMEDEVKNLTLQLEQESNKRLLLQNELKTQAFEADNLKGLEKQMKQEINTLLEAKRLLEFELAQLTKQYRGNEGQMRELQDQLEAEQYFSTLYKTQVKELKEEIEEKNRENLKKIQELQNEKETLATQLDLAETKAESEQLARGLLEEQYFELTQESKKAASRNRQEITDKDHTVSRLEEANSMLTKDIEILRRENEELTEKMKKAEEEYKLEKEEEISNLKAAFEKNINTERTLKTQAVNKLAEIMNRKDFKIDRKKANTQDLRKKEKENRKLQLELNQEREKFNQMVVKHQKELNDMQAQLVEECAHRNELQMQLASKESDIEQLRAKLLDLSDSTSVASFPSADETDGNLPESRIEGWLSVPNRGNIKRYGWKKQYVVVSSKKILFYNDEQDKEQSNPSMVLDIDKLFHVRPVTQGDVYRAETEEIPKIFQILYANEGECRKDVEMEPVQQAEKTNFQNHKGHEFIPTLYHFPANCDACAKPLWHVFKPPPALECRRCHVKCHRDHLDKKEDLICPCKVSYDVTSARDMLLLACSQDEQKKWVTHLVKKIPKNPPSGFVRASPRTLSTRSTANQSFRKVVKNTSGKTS

Chain of Protein kinase C theta type (Homo sapiens) (Q04759 whole entry, looked up): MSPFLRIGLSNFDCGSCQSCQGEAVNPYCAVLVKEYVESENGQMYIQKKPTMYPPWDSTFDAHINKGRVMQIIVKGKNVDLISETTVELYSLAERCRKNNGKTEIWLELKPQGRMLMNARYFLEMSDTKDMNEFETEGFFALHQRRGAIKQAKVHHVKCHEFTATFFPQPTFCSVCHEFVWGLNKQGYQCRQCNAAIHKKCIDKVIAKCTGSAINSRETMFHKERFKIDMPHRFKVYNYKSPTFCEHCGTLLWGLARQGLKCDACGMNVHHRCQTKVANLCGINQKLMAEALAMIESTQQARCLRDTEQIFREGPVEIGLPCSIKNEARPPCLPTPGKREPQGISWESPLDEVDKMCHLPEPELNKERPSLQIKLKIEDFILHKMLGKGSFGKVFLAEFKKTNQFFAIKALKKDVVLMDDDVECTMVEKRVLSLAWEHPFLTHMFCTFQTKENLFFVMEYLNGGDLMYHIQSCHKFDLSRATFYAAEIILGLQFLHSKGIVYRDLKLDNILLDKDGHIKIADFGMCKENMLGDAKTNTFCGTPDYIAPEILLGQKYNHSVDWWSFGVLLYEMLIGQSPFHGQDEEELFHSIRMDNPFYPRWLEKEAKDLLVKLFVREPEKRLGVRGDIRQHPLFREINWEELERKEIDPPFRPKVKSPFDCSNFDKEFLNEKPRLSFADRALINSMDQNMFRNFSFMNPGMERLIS
Chain of Protein kinase C beta type (Homo sapiens) (P05771 2-671 limits assumed): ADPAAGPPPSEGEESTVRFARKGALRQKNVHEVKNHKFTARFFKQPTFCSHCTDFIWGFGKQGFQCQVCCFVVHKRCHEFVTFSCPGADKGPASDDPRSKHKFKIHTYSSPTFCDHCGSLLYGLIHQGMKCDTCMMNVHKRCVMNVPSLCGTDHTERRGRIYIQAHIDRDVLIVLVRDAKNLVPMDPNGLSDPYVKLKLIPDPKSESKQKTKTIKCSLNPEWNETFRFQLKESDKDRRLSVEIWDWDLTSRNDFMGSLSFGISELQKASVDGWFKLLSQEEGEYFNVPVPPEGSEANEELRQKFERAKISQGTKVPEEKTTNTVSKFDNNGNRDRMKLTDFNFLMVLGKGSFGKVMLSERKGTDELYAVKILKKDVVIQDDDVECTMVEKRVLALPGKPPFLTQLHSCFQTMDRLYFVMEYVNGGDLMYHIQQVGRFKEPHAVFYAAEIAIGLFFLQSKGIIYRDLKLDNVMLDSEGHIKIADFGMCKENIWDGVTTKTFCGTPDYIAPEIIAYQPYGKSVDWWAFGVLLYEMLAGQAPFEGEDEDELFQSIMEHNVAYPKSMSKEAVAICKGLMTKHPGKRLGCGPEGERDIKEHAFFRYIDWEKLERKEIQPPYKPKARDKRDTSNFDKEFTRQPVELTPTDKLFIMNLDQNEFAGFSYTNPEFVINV

For orientation: inhibition means the drop in the measured response relative to a control, in per cent. As to `COc1cc(Nc2ncc(-c3ccccc3)o2)cc(OC)c1OC`, the inhibition in assay [1] is 1.46%; in assay [2], 0.32%; in assay [3] it was 0.77%; in [4], -0.7%; in [5], -0.9%; in assay [6] it was 0.3%. Further, the inhibition was 2.2% in assay [7]; -0.66% in assay [8]; -1.47% in [9]; -0.6% in assay [10]; -0.05% in assay [11]; -1.81% in assay [12]. The inhibition was -1.6% in assay [13]; 1.84% in assay [14]; 1.3% in [15]; -0.12% in [16]; 1.47% in assay [17]; 0.22% in assay [18]. Besides, the inhibition was 0.75% in [19] and 0.49% in assay [20].
Take `Cc1ccc(NC(=O)c2ccoc2)cc1-c1ccc(C(=O)NCC2CC2)cc1`: the inhibition was -0.41% in [1]; 1.53% in assay [2]; -0.02% in assay [3]; 0.79% in assay [4]; 0.76% in [5]; -0.21% in assay [6]. Besides, the inhibition in assay [7] stood at 0.92%; in assay [8], 3.2%; in assay [9], 2.32%; in assay [10] it was 2.39%; in [11], 3.55%; in [12] it was 2.92%. Moreover, the inhibition in assay [13] is 2.95%; in assay [14], 0.89%; in assay [15], 1.09%; in [16] it was 1.21%; in assay [17], 1.02%; in [18], 1.5%. The values for the inhibition in [19] and in assay [20] were 0.55% and 0%, respectively.
